Assay results published in PubChem BioAssay (NCATS).
Records with an inconclusive call do not appear. Active and inactive are the calls of the source. Calls come from the whole dose curve; as a rule, active = well fitted curve in the direction sought with a large enough effect; inconclusive = small, poorly fitted or top-dose-only effect, or another doubt; inactive = no such curve, though single readings can be large; an effect the other way counts as inactive or inconclusive.

How the values were obtained:
[1] = NS1 protein of Zika virus - qHTS assay to identify small molecule inhibitors in human HEK 293 cells (AID 1347053); note: series mostly up to about 46 µM; nearly all actives have a fitted effect of over 55% in size
Procedure, shortened: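 Readout was TR-FRET using paired anti-NS1 antibodies after 24 h infection of HEK 293 cells with ZIKV MR766 (MOI = 0.5). Compound preceded virus by 1 h; reduced signal reflects lower NS1 expression.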

[2] = qHTS of pediatric cancer cell lines to identify multiple opportunities for drug repurposing: Primary screen for TC32 cells (AID 1347089); note: nearly all actives have a fitted effect of over 60% in size
Procedure, shortened: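 Luminescent ATP read-out (CellTiter-Glo) of metabolically active TC32 cells after 48 h exposure. Concentration-response curves came from 11-point (MIPE, 0.78 nM–46 µM) or 8-point (NPC, 0.59 nM–46 µM) primary titrations; follow-up used 11 points.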

[3] = qHTS of pediatric cancer cell lines to identify multiple opportunities for drug repurposing: Primary screen for DAOY cells (AID 1347090); note: series mostly up to about 46 µM; nearly all actives have a fitted effect of over 55% in size
Procedure, shortened: (§1)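 Cell viability, CellTiter-Glo luminescence; 500-1,000 cells/well, 8- or 11-point titration, 48 h compound exposure at 37 degrees C, 5% CO2. Controls: DMSO neutral, bortezomib 2.3 µM final as positive.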

[4] = qHTS of pediatric cancer cell lines to identify multiple opportunities for drug repurposing: Primary screen for SJ-GBM2 cells (AID 1347091)
Procedure, shortened: as §1

[5] = qHTS of pediatric cancer cell lines to identify multiple opportunities for drug repurposing: Primary screen for A673 cells (AID 1347092); note: nearly all actives have a fitted effect of over 45% in size
Procedure, shortened: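 Cell viability of A673 measured by CellTiter-Glo ATP luminescence after 48 hours compound exposure. Dilution series spanned 0.78 nM to 46 µM (MIPE, 11-point) or 0.59 nM to 46 µM (NPC, 8-point); bortezomib 2.3 uM positive control.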

[6] = qHTS of pediatric cancer cell lines to identify multiple opportunities for drug repurposing: Primary screen for BT-37 cells (AID 1347094); note: series mostly up to about 57 µM
Procedure, shortened: (§2)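 CRCs from 8- or 11-point titrations (lowest final 0.59 nM NPC, 0.78 nM MIPE). Cell viability: CellTiter-Glo after 48 h incubation, 15 min room-temperature development, luminescence imaging.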

[7] = qHTS of pediatric cancer cell lines to identify multiple opportunities for drug repurposing: Primary screen for NB-EBc1 cells (AID 1347095)
Procedure, shortened: as §2

[8] = qHTS of pediatric cancer cell lines to identify multiple opportunities for drug repurposing: Primary screen for U-2 OS cells (AID 1347096); note: nearly all actives have a fitted effect of over 50% in size
Procedure, shortened: (§3)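 Cells (500-1,000/well) rested 5 h, then received compounds for 48 h; metabolically active cells were measured by CellTiter-Glo luminescence. Final concentrations spanned up to 46 µM (MIPE, 11-point) or 0.59 nM-46 µM (NPC, 8-point) in primary screens, 11-point in follow-ups.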

[9] = qHTS of pediatric cancer cell lines to identify multiple opportunities for drug repurposing: Primary screen for Saos-2 cells (AID 1347097); note: nearly all actives have a fitted effect of over 40% in size
Procedure, shortened: as §2

[10] = qHTS of pediatric cancer cell lines to identify multiple opportunities for drug repurposing: Primary screen for SK-N-SH cells (AID 1347098); note: nearly all actives have a fitted effect of over 65% in size
Procedure, shortened: as §3

[11] = qHTS of pediatric cancer cell lines to identify multiple opportunities for drug repurposing: Primary screen for NB1643 cells (AID 1347099); note: nearly all actives have a fitted effect of over 50% in size
Procedure, shortened: as §2

[12] = qHTS of pediatric cancer cell lines to identify multiple opportunities for drug repurposing: Primary screen for LAN-5 cells (AID 1347100)
Procedure, shortened: as §3

[13] = qHTS of pediatric cancer cell lines to identify multiple opportunities for drug repurposing: Primary screen for BT-12 cells (AID 1347101); note: nearly all actives have a fitted effect of over 25% in size
Procedure, shortened: as §3

[14] = qHTS of pediatric cancer cell lines to identify multiple opportunities for drug repurposing: Primary screen for Rh18 cells (AID 1347102); note: nearly all actives have a fitted effect of over 65% in size
Procedure, shortened: as §3

[15] = qHTS of pediatric cancer cell lines to identify multiple opportunities for drug repurposing: Primary screen for OHS-50 cells (AID 1347103); note: nearly all actives have a fitted effect of over 40% in size
Procedure, shortened: as §3

[16] = qHTS of pediatric cancer cell lines to identify multiple opportunities for drug repurposing: Primary screen for SK-N-MC cells (AID 1347093); note: series mostly up to about 46 µM
Procedure, shortened: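 Metabolically active cells were quantified by ATP-dependent luminescence (CellTiter-Glo, 15 min at room temperature) following 48 h treatment. Cells had been plated at 500-1,000 per well and settled for 5 h beforehand.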

Measured: Potency

O=C(O)P(=O)(O)O
not listed: [16]
inactive: all other assays above

COc1cc(NS(=O)(=O)c2ccc(N)cc2)ncn1
not listed: [6]
inactive: all other assays above

CC(=O)NC(=O)c1ccccc1O
not listed: [13] | [16]
inactive: all other assays above

CC(=O)Oc1ccc(C)cc1
not listed: [6]
inactive: all other assays above

O=C(O)c1ccc(S(=O)(=O)N(Cl)Cl)cc1
not listed: [6] | [11]
inactive: all other assays above

CC1(C)OC[C@@H]2O[C@@]3(C(=O)O)OC(C)(C)O[C@H]3[C@@H]2O1
not listed: [16]
inactive: all other assays above

COc1ccc(S(=O)(=O)N2c3ccc(Cl)cc3[C@@](O)(c3ccccc3Cl)[C@H]2C(=O)N2CCC[C@@H]2C(N)=O)cc1OC
not listed: [16]
inactive: all other assays above

OC1C(O)C(O)C(O)C(O)C1O (configuration not stated)
not listed: [6] | [8] | [14]
inactive: all other assays above

Cc1cccc(C)c1NC(=O)CN1CCCC1
not listed: [14] | [16]
inactive: all other assays above

CC(=O)OCC1=C(C(=O)O)N2C(=O)[C@@H](NC(=O)CSc3ccncc3)[C@H]2SC1
not listed: [16]
inactive: all other assays above

CC(C)(Cc1c[nH]c2ccccc12)NCC(O)COc1ccccc1C#N (configuration not stated)
not listed: [6] | [10] | [13] | [15]
inactive: all other assays above

CN(C)C(=O)Nc1ccc(Cl)c(Cl)c1
not listed: [6] | [10]
inactive: all other assays above

O=C(CCN1CCN2CCCC2C1)N1c2ccccc2Sc2ccc(Cl)cc21 (configuration not stated)
not listed: [6] | [9] | [14] | [15]
inactive: all other assays above

O=C(NC1CCN(CCc2c[nH]c3ccccc23)CC1)c1ccccc1
not listed: [14] | [15] | [16]
inactive: all other assays above

O=C(O)C1(C(=O)O)CCC1.[NH2-].[NH2-].[Pt+2]
not listed: [14] | [16]
inactive: all other assays above

Cl/C(=C\n1cncn1)c1ccc(Cl)cc1Cl
not listed: [16]
inactive: all other assays above

Cc1cccc(C)c1NC(=O)CN1CCCCCC1
not listed: [6] | [11]
inactive: all other assays above

c1ccc(CC2=NCCN2)cc1
not listed: [16]
inactive: all other assays above

O=C1C(O)=C(O)C(=O)C(O)=C1O
not listed: [13] | [16]
inactive: all other assays above

C=C[C@H]1CN2CC[C@H]1C[C@@H]2[C@@H](O)c1ccnc2ccc(OC)cc12
not listed: [14] | [16]
inactive: all other assays above

NC(=S)N/N=C/c1cccnc1
not listed: [16]
inactive: all other assays above

NCCNc1cccc2ccccc12
not listed: [16]
inactive: all other assays above

CCCN(CCC)S(=O)(=O)c1ccc(C(=O)O)cc1
not listed: [16]
inactive: all other assays above
